Calls of active or inactive are those of the source.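 How the source made its calls: active means at least 20% inhibition of 6-phosphogluconate dehydrogenase activity; inactive means the rest.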
The compounds below were run against 6-phosphogluconate dehydrogenase, decarboxylating (Homo sapiens) (UniProt P52209) (assay: 6PGD enzyme inhibitors, primary screen, biochemical, human, recombinant enzyme, NADPH absorbance (AID 1159550)). Conditions: recombinant 6PGD, NADPH absorbance 341 nm; at 10 µM; active compounds read high.
6-phosphogluconate dehydrogenase, decarboxylating (Homo sapiens), sequence (P52209 whole entry, looked up): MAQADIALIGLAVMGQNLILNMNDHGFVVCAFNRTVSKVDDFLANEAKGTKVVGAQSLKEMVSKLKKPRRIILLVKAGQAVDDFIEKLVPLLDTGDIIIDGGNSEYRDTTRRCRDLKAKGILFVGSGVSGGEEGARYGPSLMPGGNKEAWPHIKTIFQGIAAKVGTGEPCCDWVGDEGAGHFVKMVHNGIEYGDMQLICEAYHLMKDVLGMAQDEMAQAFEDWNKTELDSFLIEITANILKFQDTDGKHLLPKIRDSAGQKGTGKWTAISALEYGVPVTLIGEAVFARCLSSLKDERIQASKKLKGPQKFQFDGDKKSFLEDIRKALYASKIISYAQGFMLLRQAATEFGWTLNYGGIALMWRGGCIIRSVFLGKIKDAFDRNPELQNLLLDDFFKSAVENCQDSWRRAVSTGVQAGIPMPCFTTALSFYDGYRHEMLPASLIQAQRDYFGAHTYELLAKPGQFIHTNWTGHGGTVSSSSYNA

Structure (SMILES)	inhibition
C=C1C([C@]2(C)C(CC(=O)OC)[C@@](C)(COC(C)=O)OC(=O)C[C@@H]2OC(C)=O)[C@@H](OC=O)[C@H](OC(=O)C(OC(C)=O)C(C)CC)[C@@]2(C)[C@H](c3ccoc3)CC(=O)C12O (some centres not stated)	-6.98% (inactive)
Cc1ccc2cc3c(ccc4ccccc43)c3c2c1CC3	-6.1% (inactive)
ClC1=C(Cl)C2(Cl)C3C(Cl)C(Cl)CC3C1(Cl)C2(Cl)Cl (configuration not stated)	-19% (inactive)
CN1[C@@H]2C[C@@H]3C[C@H]1[C@H](O)[C@H]2O3	-5.75% (inactive)
CC(=O)OC1CC(OC2C(O)CC(OC3C(O)CC(OC4CCC5(C)C(CCC6C5CC(O)C5(C)C(C7=CC(=O)OC7)CCC65O)C4)OC3C)OC2C)OC(C)C1OC1OC(CO)C(O)C(O)C1O (configuration not stated)	7.01% (inactive)
C[C@]12CC[C@@H](OS(=O)(=O)O)C[C@@H]1CC[C@@H]1[C@@H]2CC[C@]2(C)C(=O)CC[C@@H]12	5.35% (inactive)
CC1CC(O)C2(O)C13CC(=O)OCC2(C)C(C)(O)C(=O)C3 (configuration not stated)	17.6% (inactive)
CC(=O)[C@H]1CC[C@H]2[C@@H]3CC[C@H]4C[C@@H](O)CC[C@]4(C)[C@H]3CC[C@]12C	-19.3% (inactive)
COc1cc2c3cc1Oc1cc(ccc1O)C[C@@H]1c4c(cc(OC)c(O)c4Oc4ccc(cc4)C[C@H]3N(C)CC2)CCN1C	-17.6% (inactive)
CC[C@@H](C)C(=O)O[C@H]1[C@H](O)[C@H]2[C@@H](CN3C[C@@H](C)CC[C@H]3[C@@]2(C)O)[C@@H]2C[C@]34O[C@]5(O)[C@@H](OC(=O)[C@@](C)(O)[C@@H](C)O)CC[C@@]3(C)[C@@H]5[C@@H](OC(C)=O)[C@@H](OC(C)=O)[C@H]4[C@@]21O	7.64% (inactive)
CCS(=O)CCSP(=O)(OC)OC (configuration not stated)	1.58% (inactive)
O=C1CC2OCC=C3CN4CCC56c7ccccc7N1C5C2C3CC46 (configuration not stated)	-2.71% (inactive)
CNC(=O)O/N=C(/C)SC	-23.1% (inactive)
COc1cc2c(cc1OC)C(=O)c1ccc(OC)c(OC)c1OCC(=O)C2	-4.44% (inactive)
CC[C@H](C)C(=O)O[C@@H]1C[C@@]2(C)[C@H](c3ccoc3)OC(=O)C[C@]23OC2(C)O[C@@]34[C@H](OC(=O)C(C)C)C3(O)[C@@H](OC(=O)[C@@]5(C)O[C@@H]5C)C5(C)C[C@]3(O)[C@](C)([C@H]5CC(=O)OC)[C@@]14O2 (some centres not stated)	3.98% (inactive)
CCN1CC2(COC)C(O)CC(OC)C34C5CC6(O)C(OC)C(O)C(OC(C)=O)(C5C6OC(=O)c5ccccc5)C(C(OC)C23)C14 (configuration not stated)	17.1% (inactive)

Structure (SMILES)	inhibition
C=C1[C@@H]2CC[C@H]3[C@]4(C)C[C@H](O[C@@H]5O[C@H](CO)[C@@H](OS(=O)(=O)O)[C@H](OS(=O)(=O)O)[C@H]5OC(=O)CC(C)C)C[C@@H](C(=O)O)[C@H]4CC[C@]3(C2)[C@H]1O	5.29% (inactive)
COP(N)(=O)SC (configuration not stated)	4.36% (inactive)
C=C[C@H]1CN2CCC1C[C@H]2[C@H](OC(=O)OCC)c1ccnc2ccc(OC)cc12 (some centres not stated)	4.32% (inactive)
CCCCN(CC)c1c([N+](=O)[O-])cc(C(F)(F)F)cc1[N+](=O)[O-]	-9.8% (inactive)
CCC1C2CC3C4N(C)c5ccccc5C45CC(C2C5O)N3C1O (configuration not stated)	6.73% (inactive)
COP(=O)(NC(C)=O)SC (configuration not stated)	-9.95% (inactive)
C[C@]12C=CC(=O)C=C1CC[C@@H]1[C@@H]2CC[C@]2(C)C(=O)CC[C@@H]12	-9.35% (inactive)
COc1c2c(cc3c1OCO3)[C@]13C=C[C@H](OC)C[C@H]1N(C2)C[C@@H]3O	-2.74% (inactive)
C[C@]12CCC(=O)C=C1CCc1ccc(O)cc12	-3.52% (inactive)
CC(=O)OC1CCC2(C)C(=CCC3C4CCC(=O)C4(C)CCC32)C1 (configuration not stated)	2.3% (inactive)
CN1C2C[C@H](OC(=O)[C@H](CO)c3ccccc3)CC1[C@@H](O)C2 (some centres not stated)	-3.17% (inactive)
ClC1=C(Cl)C2(Cl)C3C(Cl)C=CC3C1(Cl)C2(Cl)Cl (configuration not stated)	0.441% (inactive)
c1cc2c(cc1[C@H]1OC[C@@H]3[C@H]1CO[C@H]3c1ccc3c(c1)OCO3)OCO2	-14.7% (inactive)
c1cncc([C@@H]2CCCCN2)c1	4.92% (inactive)
ClC(Cl)=C(c1ccc(Cl)cc1)c1ccc(Cl)cc1	-15% (inactive)
C=C(C)C(=O)/C(=C/C(=O)O)OC	12.8% (inactive)

Source: PubChem BioAssay
